Screening data from PubChem.
Rows were chosen to be rich in hits. Some 2.7% of all compounds tested hit in one or more screens of this group.
ATXN2 expr inh – reduces ATXN2 reporter expression in HEK-293 cells. HEK-293 ATXN2-luciferase reporter, luminescence, 24 h. Potency, µM (highest dose often 57 µM), inactives show at the top dose activity change, negative = inhibition, most hits filed as inhibitors. 360,000 tested, 0.72% active; also: % is scaled to controls: 0 for no effect and ±100 for the full control effect; nearly all actives have a fitted effect of over 55% in size
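ATXN2-luciferase reporter cells (luciferase flanked by upstream and downstream ATXN2 gene portions) were treated 24 h at 37 °C with compounds at up to 57 uM. SteadyGlo luminescence gave expression; GF-AFC fluorescence gave viability.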
12-LOX inh – ALOX12 (human) lipoxygenase inhibition. P18054. Potency, µM (series often up to 108 µM), for inactives: at the top dose activity change, negative = inhibition, usual class: inhibitors. 580,000 tested, 1.1% active. purified 12hLO, xylenol orange hydroperoxide absorbance. AID 1671190; also: % is scaled to controls: 0 for no effect and ±100 for the full control effect
Target sequence (P18054 whole entry, looked up): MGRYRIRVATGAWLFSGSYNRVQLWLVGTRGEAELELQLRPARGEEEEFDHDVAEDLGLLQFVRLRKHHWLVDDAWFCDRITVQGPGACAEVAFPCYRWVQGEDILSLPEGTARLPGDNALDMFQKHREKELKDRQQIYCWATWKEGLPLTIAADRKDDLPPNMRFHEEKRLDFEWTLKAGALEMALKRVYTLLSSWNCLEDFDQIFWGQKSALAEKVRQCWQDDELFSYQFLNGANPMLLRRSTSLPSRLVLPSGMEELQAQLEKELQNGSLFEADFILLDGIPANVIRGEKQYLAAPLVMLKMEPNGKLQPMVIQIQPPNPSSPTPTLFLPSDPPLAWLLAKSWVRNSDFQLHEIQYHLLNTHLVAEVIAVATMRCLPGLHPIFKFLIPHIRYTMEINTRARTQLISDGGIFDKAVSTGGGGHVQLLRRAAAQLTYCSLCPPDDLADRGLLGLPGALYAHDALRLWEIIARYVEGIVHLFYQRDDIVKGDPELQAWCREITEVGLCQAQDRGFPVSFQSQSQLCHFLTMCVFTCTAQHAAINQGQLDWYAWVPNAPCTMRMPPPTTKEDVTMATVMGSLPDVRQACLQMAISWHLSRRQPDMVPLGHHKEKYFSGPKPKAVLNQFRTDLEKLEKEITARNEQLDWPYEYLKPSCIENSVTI
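Hydroperoxide product was detected by ferrous iron/xylenol orange as the 573 to 405 nm absorbance ratio. Arachidonic acid at 40 uM (final) was turned over for 30 min at room temperature by 150 nM human 12hLO, pH 7.0 Hepes buffer, after 15 min compound preincubation.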
HepG2 viability – kills HepG2 cells in TGF-b inhibitor counter-screen | HepG2 CAGA-GFP viability, ATP luminescence, 18 h | Potency, µM (titrated, usually from 46.1 µM), for inactives: at the highest dose activity change, negative = cytotoxicity, usual class: cytotoxic | 410,000 tested, 0.76% active | AID 588856
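CellTiter-Glo luminescence gave cytotoxicity after 18 hours at 37 degrees C. The cells were HepG2 CAGA-GFP in 1% FBS DMEM, stimulated with 500 pg/mL TGF-beta after compound addition. %Activity was normalised to no-cell wells (complete cell-killing) and DMSO (no toxicity), and curves were fitted and classified.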
TGFb inhibitor – inhibitors of TGF-b signaling | HepG2 CAGA-GFP TGF-b/SMAD3 reporter, GFP fluorescence, 18 h; TGF-beta stimulated, 500 pg/mL final | Potency, µM (series often up to 46.1 µM), without a hit: at the highest dose activity, negative = inhibition, usual class: inhibitors | 410,000 tested, 1.2% active | AID 588855; also: % is scaled to controls: 0 for no effect and ±100 for the full control effect; nearly all actives have a fitted effect of over 65% in size
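HEPG2 CAGA-GFP reporter cells (1000/well, DMEM with 1% FBS) received compounds, then recombinant TGF-beta at 500 pg/mL final for 18 hours at 37 degrees C. Per-cell GFP summed per well was normalised to unstimulated and stimulated DMSO controls before curve fitting.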
ATXN viability – viability counter-screen for ATXN expression inhibitors; 400,000 tested, 0.49% active; Potency, µM (series often up to 56.7 µM), hits mostly cytotoxic; AID 651635; S2 cells (HEK-293 line with an ATXN2-luciferase reporter) viability, CellTiter-Fluor protease fluorescence, 24 h; also: nearly all actives have a fitted effect of over 40% in size
Starred values were filed as active, the others as inactive; i = inactive; ? = inconclusive; . = no result given; ! = not confirmed by another sample; [ ] = another dose, or the depositor's remark. Calls follow the shape of the dose curve; as a rule, active = well fitted curve in the direction sought with a large enough effect; inconclusive = small, poorly fitted or top-dose-only effect, or another doubt; inactive = no such curve, though single readings can be large; an effect the other way counts as inactive or inconclusive. Potency is read from the fitted curve at half-maximal effect.

SMILES	ATXN2 expr inh	12-LOX inh	HepG2 viability	TGFb inhibitor	ATXN viability
O=c1oc2cc(OCc3nn[nH]n3)ccc2cc1-c1ccccc1	.	-24%	.	.	.
Cc1nc(NCC2CCCO2)c(C#N)c2c1CCCC2 (stereo not given)	.	39%	.	.	.
CCc1ccc(-n2cccc2)cc1	.	-26%	.	.	.
CCc1ccc(Nc2nnc(SCC(=O)Nc3ccnn3C3CCCC3)s2)cc1	.	-1%	.	.	.
CN(C)c1ccc(/C=C2\SC(=O)N(CCc3nnc(N)s3)C2=O)cc1	4µM*	11%	-10%	9%	i
COc1ccc(S(=O)(=O)n2oc(=O)cc2-c2ccccc2)cc1	-1%	?	-2%	3%	i
CSc1ccc(C)c(C(=O)NC2CCCCC2)c1	.	16%	.	.	.
Cn1nnnc1Sc1ncnc2scc(-c3ccc(C#N)cc3)c12	10µM*	1%	-123%	?	10µM*
O=C(O)c1ccc(Nc2ncc3c(n2)-c2ccc(Cl)cc2C(c2c(F)cccc2F)=NC3)cc1	-3%	15µM*	.	.	.
CCOc1ccc(C(=O)N/N=C(\c2ccccc2)c2ccccn2)cc1	7.9µM*	-5%	-37%	?	?
CC(C)NC(=O)c1onc(CSc2ccc(F)c(F)c2)c1C(=O)O	170%	32µM*	-24%	-22%	i
Cc1ccccc1NC(=O)COC(=O)c1ccc(S(C)(=O)=O)c([N+](=O)[O-])c1	-19%	-5%	10µM*!	7.9µM*	i
COCCN1Cc2c(sc(C)c2C)N(C(=O)c2ccccc2)C1	51%	19%	-24%	-12%	i
COc1ccc(CCC(=O)NCCc2csc(-c3ccc(F)cc3)n2)cc1	.	2%	-38%	8.9µM*	.
O=C(NC(=S)Nc1ccc(S(=O)(=O)N2CCCCC2)cc1)c1ccccc1	-16%	13µM*	-7%	15%	i
Cc1ccc(S(=O)(=O)N(C)CC(=O)Nc2ncc(Cc3ccc(F)cc3)s2)cc1C	.	0%	.	.	.
COc1ccc2oc(=O)c(C(=O)Nc3cccc(C)c3)cc2c1	38%	2%	11%	91%	i
COc1ccccc1-c1c(C)nn2c(N3CCCCCC3)cc(C)nc12	?	-17%	-41%	11µM*	?
O=C(Nc1ccc(OC(F)F)c(Cl)c1)Nc1ccc2c(c1)OCO2	-12%	1%	11µM*	?	?
COc1cccc(C2CC(=O)Nc3cc(OC)c(OC)c(OC)c32)c1OC (stereo not given)	22%	154%	0%	13%	i
C=CCn1c(C)cc(C(=O)COC(=O)Cn2cnc3c2c(=O)n(C)c(=O)n3C)c1C	.	-10%	.	.	.
CCNC(=O)[C@@H]1CCCN1C1(C(=O)NC)CCOCC1	.	-1%[176 µM]	.	.	.
Cc1ccccc1N(C)C1CN(Cc2cccs2)C1	.	46%[176 µM]	.	.	.
Cc1ccc(S(=O)(=O)CCC(=O)OCC(=O)c2cc(C)ccc2C)cc1	8%	11%	-3%	1%	i
CCOc1ccc(N=C/C=C/c2ccccc2)c(O)c1	.	?	-121%	14µM*	?
SMILES	ATXN2 expr inh	12-LOX inh	HepG2 viability	TGFb inhibitor	ATXN viability
O=C(N/N=C/c1ccccc1O)NC12CC3CC(CC(C3)C1)C2	21%	-2%	-128%	11µM*	i
Cc1ccc(S(=O)(=O)N2CCC3(CC2)SCC(=O)N3Cc2ccco2)cc1	.	14µM*	.	.	.
CC(C)c1cnn2c(NCc3ccccc3)cc(N[C@@H](CO)[C@H](O)CO)nc12	0.27µM*	-1%[57.4 µM]	.	.	.
Cc1ccc(-c2nc(SCCOc3ccccc3C)n3[nH]c(=O)cc3n2)cc1	?	-26%	-51%	11µM*	?
O=C(NNC(=S)NC(=O)c1ccc(Br)cc1)c1cccc([N+](=O)[O-])c1	.	40µM*	-21%	?	i
CNS(=O)(=O)c1cccc(C(=O)OCC(=O)c2ccc[nH]2)c1	2%	217%	1%	4%	?
Cc1ccc(NC(=O)c2nn(CC(C)C)c(=O)c3ccccc23)c(Br)c1	.	-8%	.	.	.
